# ChEMBL document CHEMBL4296182, “CO-ADD screening of NIH NCI Diversity Set V”
# For part of these data: Measured potencies and affinities stand elsewhere.
# Legend:
# Staphylococcus aureus = test: Antibacterial activity against Staphylococcus aureus MRSA ATCC 43300 (CO-ADD:GP_020); MIC in CAMBH media using NBS plates, by Resazurin F(560/590); format: functional; conditions: Concentration 20 uM, ASSAY_TEST Inhibition of Bacterial Growth, detection method Resazurin, Fluorescence (ex560/em590), MEDIA CAMHB, plate type 384well, CORNING #3640, time 18 hr
# Acinetobacter baumannii = test: Antibacterial activity against Acinetobacter baumannii ATCC 19606 (CO-ADD:GN_034); MIC in CAMBH media using NBS plates, by Resazurin F(560/590); format: functional; conditions: Concentration 20 uM, ASSAY_TEST Inhibition of Bacterial Growth, detection method Resazurin, Fluorescence (ex560/em590), MEDIA CAMHB, plate type 384well, CORNING #3640, time 18 hr
# Escherichia coli = test: Antibacterial activity against Escherichia coli ATCC 25922 (CO-ADD:GN_001); MIC in CAMBH media using NBS plates, by Resazurin F(560/590); format: functional; conditions: Concentration 20 uM, ASSAY_TEST Inhibition of Bacterial Growth, detection method Resazurin, Fluorescence (ex560/em590), MEDIA CAMHB, plate type 384well, CORNING #3640, time 18 hr
# Klebsiella pneumoniae = conditions: Concentration 20 uM; ASSAY_TEST Inhibition of Bacterial Growth; detection method Absorption (OD600); MEDIA CAMHB; plate type 384well; NBS; CORNING #3640; time 18 hr
# Candida albicans = conditions: 20 µM
# Cryptococcus neoformans = conditions: Concentration 20 uM; ASSAY_TEST Inhibition of Fungal Growth; detection method Resazurin; Absorption (OD600-OD570); plate type 384well; NBS; CORNING #3640
SMILES,Inhibition (Staphylococcus aureus),Inhibition (Acinetobacter baumannii),Inhibition (Escherichia coli),Inhibition (Klebsiella pneumoniae),Inhibition (Candida albicans),Inhibition (Cryptococcus neoformans)
CC(=O)[C@H]1CC[C@H]2[C@@H]3CCC4=CC(=O)C=C[C@]4(C)[C@H]3C(=O)C[C@]12C,11.15%,-7.04%,-4.55%,23.74%,4.8%,-6.32%
CCOC(CNCc1cc(C)c2[nH]c3ccccc3c2c1C)OCC,11.65%,-1.22%,3.76%,8.4%,1.3%,-11.65%
CC(=O)Nc1nc(C)c(CCC2OCCO2)c(O)n1,4.85%,12.66%,-15.79%,16.29%,5.32%,22%
Nc1ccc(C(=O)Oc2ccc([N+](=O)[O-])cc2)cc1,12.07%,4.99%,4.45%,11.91%,3.13%,-14.05%
CC(=O)OC1CCC2(C)C(=CCC3C2CCC2(C)C3CC3OC4(CCC(C)CN4)C(C)C32)C1 (centres undefined),-5.01%,-6.15%,18.44%,9.38%,6.33%,14.75%
O=C1CCC(NC(=O)c2ccccc2)C(=O)N1 (centres undefined),13.55%,6.82%,7.42%,5.68%,1.37%,-6.13%
O=C(O)/C=C\C(=O)Nc1ccc(-c2ccccc2)cc1,-11.84%,13.91%,-6.62%,15.61%,23%,-5.96%
CC(C)(C)CC(C)(C)n1nnnc1N,12.74%,-17.3%,15.8%,12.31%,0.83%,-5.24%
O=[N+]([O-])c1cccnc1Oc1cccnc1,16.25%,-14.38%,11.2%,9.34%,-2.59%,-10.27%
COc1ccc(N/C=C2\C(=O)CCc3c2oc2cc(Cl)c(O)c(Cl)c32)cc1,7.05%,-14.01%,13.43%,4.7%,3.38%,-7.04%
COc1ccc2c(=O)cc(-c3cccnc3)oc2c1OC,4.17%,8.21%,2.42%,26.45%,9.13%,-11.85%
O=C(C(=O)c1cccnc1)c1cccnc1,7.87%,-9.17%,12.61%,6.86%,-0.57%,-3.14%
CC(C)(C)N1CC(OC(N)=O)C1,21.14%,-14.09%,8.01%,8.74%,1.7%,-9.34%
O=C1c2ccccc2C2=C3C(O)=NN=C3CCN12,13.67%,14.87%,4.79%,9.82%,5.2%,-1.84%
O=C1c2ccccc2C(=O)c2c1cccc2-n1nnc2ccccc21,8.87%,-5.95%,13.14%,0.02%,0.12%,-17.13%
CC(C)(C)NC(=O)c1ccc(C(=O)NC(C)(C)C)cc1,-9.07%,-9.96%,2.15%,15.3%,8.15%,-7.37%
CSc1nc(N)c(C(=O)NC2CCCCC2)s1,30.14%,-5.51%,5.05%,13.28%,8.55%,-3.08%
Cn1c([N+](=O)[O-])cnc1N1CCN(c2nncs2)C1=O,0.67%,-10.23%,2.52%,15.88%,1.82%,-10.17%
COc1ccc2c3c([nH]c2c1)[C@H]1C[C@H]2[C@H](C[C@@H](O)[C@H](OC)[C@H]2C(=O)O)CN1CC3,6.35%,2.79%,-2.06%,4.58%,-1.6%,-3.05%
O=C1NC(=O)N2CCSC2(Cc2ccccc2)N1 (centres undefined),11.67%,11.67%,-4.61%,17.33%,4.4%,-2.7%
COc1ccc2c(c1)CCN1C2CCN2C(=O)CCC21 (centres undefined),-11.91%,-4.71%,-9.16%,7.62%,3.14%,-4.03%
CCOc1ccc2sc(NS(=O)(=O)c3ccc(N)cc3)nc2c1,-6.39%,-10.5%,7.14%,12.93%,4%,-12.92%
O=C(O)c1cc2ccccc2cc1Nc1ccccc1,0.16%,5.64%,-16.93%,8.83%,12.2%,17.2%
O=C(O)c1ccc(N2CCCCC2)cc1O,7.99%,-7.54%,7.11%,12.65%,8.64%,-11.23%
O=c1c2ccccc2ncn1-c1ccc(Cl)cc1,11.71%,-18.47%,12.96%,4.73%,3.91%,-12.39%

SMILES,Inhibition (Staphylococcus aureus),Inhibition (Acinetobacter baumannii),Inhibition (Escherichia coli),Inhibition (Klebsiella pneumoniae),Inhibition (Candida albicans),Inhibition (Cryptococcus neoformans)
CCC(C)NC(=O)CC(C)C (centres undefined),6.08%,-12.68%,19.94%,15.35%,-0.68%,-12.52%
COc1ccc(C2C3=C(COC3=O)Oc3cc4c(cc32)OCO4)cc1OC (centres undefined),25.54%,-8.11%,12.52%,17.02%,0.53%,-1.21%
CC1(C)CC(Nc2ccc(Nc3ccccc3)cc2)CC(C)(C)N1,6.04%,9.93%,-3.22%,10.49%,1.33%,-0.13%
Br.C=CC1CN2CCC1CC2C(O)c1ccnc2ccc(OC)cc12 (centres undefined),-3.41%,0.49%,16.29%,15.08%,-0.01%,7.91%
CCc1cccc2[nH]c3cc([N+](=O)[O-])ccc3c12,6.44%,1.17%,2.96%,-4.47%,9.1%,12.93%
NC(=O)c1ccc2c(c1)S(=O)(=O)c1ccccc1C2=O,12.96%,-8.12%,-3.77%,24.13%,1.19%,-8.66%
N#C/C(=C\c1ccc[nH]1)C(=O)c1ccccc1,9.96%,7.21%,0.79%,8.89%,10.3%,-7.32%
CC(C)(C)c1ccc(OC(=O)c2ccccc2)cc1,-7.46%,6.71%,7.42%,8.33%,9.75%,-15.41%
CCCSc1ncnc2[nH]ncc12,4.5%,-9.04%,5.02%,27.49%,6.91%,-5.45%
Nc1ccc(NC(=O)c2ccc(C(=O)Nc3ccc(N)cc3)cc2)cc1,11.02%,-8.34%,15.83%,3.68%,40.4%,10.38%
CCOC(=O)c1[nH]c(C(=O)O)c(OC(=O)CC)c1C,3.4%,12.19%,5.33%,12.1%,11.4%,-14.68%
Cc1cnc2c(N)cc(C)c(C)c2c1,23.12%,-5.88%,9.48%,9.31%,23.1%,-10.43%
Cc1cc(C)c(C#N)c(Sc2nc(C)c([N+](=O)[O-])c(C)c2C#N)n1,33.8%,4.2%,1.58%,21.76%,8.27%,2.92%
Cc1cc(NC(=O)Nc2cc(F)ccc2F)no1,-1.77%,-0.21%,10.41%,7.53%,2.67%,-5.29%
NC(=O)Nc1n[nH]c(-c2ccccc2)n1,-5.91%,-11.11%,-7.81%,2.72%,1.88%,1.04%
O=Cc1c[nH]c2ncccc12,3.78%,-8.67%,4.47%,13.98%,4.83%,-7.37%
Oc1nc2ccccc2n1C1=CCNCC1,-11.2%,-15.97%,0.33%,8.73%,2.14%,-5.4%
Cc1nc([C@H]2CC[C@H]3[C@@H]4CCC5=CC(=O)CC[C@]5(C)[C@H]4CC[C@]23C)cs1,4.31%,15.21%,6.81%,9.22%,2.4%,-7.32%
Nc1ccc2c(c1)N=[N+]([O-])c1cc(N)ccc1C2,12.24%,-9.52%,10.77%,23.9%,-4.33%,-8.98%
CC1CC(C)(C)C2=NCCN21 (centres undefined),12.73%,-16.85%,7.35%,11.7%,5.23%,-11%
Oc1ccccc1-c1nc2c3ccccc3c3ccccc3c2[nH]1,17.7%,0.13%,3.46%,14.09%,6.21%,-5.55%
Clc1ccc(-c2[nH]nc3c2Cc2ccccc2-3)cc1Cl,-2.87%,13.22%,-5.11%,8.31%,5.84%,2.71%
Cn1ncc2c(Nc3ccc([N+](=O)[O-])cc3)nc(Cl)nc21,-16.06%,3.27%,-14.4%,-8.72%,-1.97%,-3.09%
O=C1NC(=S)S/C1=C\c1ccccc1C(=O)O,-3.3%,-13.4%,1.72%,11.85%,14.4%,-5.59%
